Hit rate of the full screen: of about 310,000 compounds, about 2,200 (0.71%) showed an effect of 50% or more. The effect is printed as a negative number. The full list was thinned out, with strong results kept by preference.
These compounds were tested against human ether-à-go-go-related gene (hERG) potassium channel (human, UniProt Q12809) (assay: primary screen, population patch clamp on CHO cells stably expressing hERG; higher = less effect of the substance).
Chain of human ether-à-go-go-related gene (hERG) potassium channel (Q12809 whole entry, looked up): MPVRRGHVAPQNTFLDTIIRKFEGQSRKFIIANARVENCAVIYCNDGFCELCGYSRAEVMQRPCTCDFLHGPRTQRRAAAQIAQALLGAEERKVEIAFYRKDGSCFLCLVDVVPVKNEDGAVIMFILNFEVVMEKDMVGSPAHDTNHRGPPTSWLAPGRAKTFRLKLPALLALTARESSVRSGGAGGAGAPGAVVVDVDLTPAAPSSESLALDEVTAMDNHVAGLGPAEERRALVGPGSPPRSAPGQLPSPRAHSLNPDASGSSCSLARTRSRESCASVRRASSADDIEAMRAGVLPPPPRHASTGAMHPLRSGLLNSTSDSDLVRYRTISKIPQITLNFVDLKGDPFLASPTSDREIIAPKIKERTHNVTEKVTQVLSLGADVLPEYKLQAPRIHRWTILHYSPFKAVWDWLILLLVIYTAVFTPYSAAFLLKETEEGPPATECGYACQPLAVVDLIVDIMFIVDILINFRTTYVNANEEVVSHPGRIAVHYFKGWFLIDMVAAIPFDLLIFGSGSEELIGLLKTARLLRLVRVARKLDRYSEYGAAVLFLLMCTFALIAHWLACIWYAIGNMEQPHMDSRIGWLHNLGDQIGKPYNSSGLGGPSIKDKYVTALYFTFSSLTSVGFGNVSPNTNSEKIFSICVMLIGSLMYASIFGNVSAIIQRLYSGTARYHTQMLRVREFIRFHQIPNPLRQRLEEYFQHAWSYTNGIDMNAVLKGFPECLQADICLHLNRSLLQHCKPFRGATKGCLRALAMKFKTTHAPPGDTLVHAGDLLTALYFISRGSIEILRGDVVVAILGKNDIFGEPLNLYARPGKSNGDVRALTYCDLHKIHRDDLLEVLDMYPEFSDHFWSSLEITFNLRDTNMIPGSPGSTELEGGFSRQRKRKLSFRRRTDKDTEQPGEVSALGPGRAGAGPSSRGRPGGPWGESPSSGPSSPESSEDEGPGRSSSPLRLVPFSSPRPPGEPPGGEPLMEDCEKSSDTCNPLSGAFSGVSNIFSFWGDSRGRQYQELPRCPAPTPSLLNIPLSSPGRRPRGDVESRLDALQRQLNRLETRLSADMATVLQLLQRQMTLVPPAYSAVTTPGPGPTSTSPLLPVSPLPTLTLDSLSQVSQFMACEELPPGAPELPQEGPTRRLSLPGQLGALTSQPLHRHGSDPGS

Structure (SMILES) | hERG current change (%, negative = inhibition) at 1uM [%]
O=C(NCCc1nc2ccccc2[nH]1)/C(=C/c1ccc2c(c1)OCO2)NC(=O)c1ccccc1 | -14.2
COc1nc(Nc2ccc([N+](=O)[O-])cc2)nc(NC2CCCCC2)n1 | 11.2
COc1ccc(NS(=O)(=O)c2cccc(C(=O)N3CCCC(C)C3)c2)cc1 (stereo not drawn) | 3.3
CCN1CCN(c2ccc(S(=O)(=O)N3CCCCC3)cc2NC(=O)/C=C/c2ccc(OC(F)F)cc2)CC1 | -1.19
O=C(Nc1ccon1)C1CCN(S(=O)(=O)c2cccs2)CC1 | -4.01
CCOc1ccccc1CN1CCC(n2nccc2NC(=O)CCCc2ccccc2)CC1 | -29.2
OCC1(Cc2ccccc2)CCCN(Cc2cn[nH]c2-c2ccccc2)C1 (stereo not drawn) | 6.96
CCOC(=O)c1cnc2ccc(OCC)cc2c1NCc1cccnc1.Cl | -75.3
O=C(CCCN1CCC(O)(c2ccc(Br)cc2)CC1)c1ccc(F)cc1 | -75.7
O=C1N=C2SCCN2/C1=C\c1ccccc1Cl | 5.64
O=C(c1cccn2c(=O)c3cc(Cl)ccc3nc12)N1CCN(Cc2ccc3c(c2)OCO3)CC1 | -33.5
Cc1ccc(NC(=O)c2ccc3ccccc3n2)cc1S(=O)(=O)N1CCOCC1 | 14
O=S(=O)(c1ccccc1)N1CCC(O)(CN2CCN(c3ccccc3)CC2)CC1 | 14.8
Cc1ccc(C(=O)N/C(=C\c2ccc(-c3cccc([N+](=O)[O-])c3)o2)C(=O)NCCCN2CCOCC2)cc1 | -74.7
CCc1ccc(-c2nc(CN3CCC(C(=O)NCc4ccco4)CC3)c(C)o2)cc1 | -51.1
C[N+](C)(C)CCCCCCCCCC[N+](C)(C)C.[Br-] | 7.97
CSc1oc(-c2ccc(F)cc2)nc1S(=O)(=O)c1ccccc1 | -1.68
Cn1c(N)c(C(=O)COC(=O)CCCOc2ccc(Cl)cc2Cl)c(=O)n(C)c1=O | 16
O=C(CNC(=O)c1ccc(Oc2ccccc2)cc1)OC1CCCCC1=O (stereo not drawn) | -58.8

Structure (SMILES) | hERG current change (%, negative = inhibition) at 1uM [%]
CCN(CC)S(=O)(=O)c1cc(C(=O)N(C)CC(=O)Nc2ccc(Cl)cc2)ccc1Cl | -1.15
NC(=O)c1ccc(NC(=O)c2cccc(Oc3ccccc3)c2)cc1 | 12.5
COc1cccc(C2=CC(c3cc(OC)ccc3OC)n3nnnc3N2)c1 (stereo not drawn) | 15.2
Clc1ccccc1C1=Nn2c(nnc2-c2ccco2)SC1 | 4.48
COc1ccc(CCNC(=O)CN2C(=O)NC(Cc3c[nH]c4ccccc34)C2=O)cc1 (stereo not drawn) | 9.58
CCOc1ccc(/C=N/NC(=O)C2CC2)cc1OC | 19.1
Cc1ccc(N2NC(=O)/C(=C\c3cc4c(cc3[N+](=O)[O-])OCO4)C2=O)cc1C | 0.881
O=[N+]([O-])c1ccc(C(O)CN2CCOCC2)cc1 (stereo not drawn) | 18.6
Cl.c1ccc2c(c1)nc1n2CCN1CCN1CCCC1 | 18.3
CCC1CCC(N2CCN(c3ccc([N+](=O)[O-])cc3)CC2)CC1 (stereo not drawn) | -74.5
CCOC(=O)/C=C1\SCC(=O)N1CC(=O)Nc1ccc(OC)c(OC)c1 | 12.2
CC(Sc1ccc(Cl)cc1)C(=O)Nc1ccccc1-c1ccccc1 (stereo not drawn) | 17.4
CCCCC(c1nnnn1C1CCCC1)N1CCN(C2CCCC2)CC1.Cl (stereo not drawn) | -82
O=C(c1ccc(-n2cccc2)cc1)N1CCOCC1 | 7.49
CCN1C(=C(C#N)C#N)C=Cc2ccccc21 | 15.9
CC(C)Cn1c(SCC(=O)N2CCN(C(=O)c3ccco3)CC2)nc2ccccc2c1=O | -42.9
Cc1ccc(Cn2c(=N)c(C#N)cc3c(=O)n4cccc(C)c4nc32)cc1 | -2.14
O=C(Cc1ccc(Cl)cc1)N1CCN(C(=O)c2ccco2)CC1 | 4.2
O=C(CCC(=O)N1CCOc2ccc(Cl)cc21)NCCCN1CCN(c2ccccc2F)CC1 | -22.2

Structure (SMILES) | hERG current change (%, negative = inhibition) at 1uM [%]
CCOc1ccc(NC(=O)CN(C)C(=O)c2c(C)noc2C)cc1OCC | 9.87
CCc1nc(SCC(=O)NCc2ccc(F)cc2)c2c(=O)n(C)c(=O)n(C)c2n1 | 11.2
COc1ccc(-n2c(NN)nc3sc4c(c3c2=O)CCCC4)cc1 | -9.75
CCOC(=O)CSc1nnc(CSc2nc3ccccc3s2)n1C | 6.96
COc1ccccc1NC(=O)C(C)N1CCN(C/C=C/c2ccccc2)CC1 (stereo not drawn) | -75.2
O=[N+]([O-])c1cccc2c(N3CCCC3)ccnc12 | -84.4
Nc1nc(CN2CCN(Cc3ccccc3)CC2)nc(Nc2ccccc2)n1 | -56.3
CN(C)c1ccc(/C=N/NC(=O)c2ccc3c(c2)OCO3)cc1 | 1.12
CC1(c2ccc([N+](=O)[O-])cc2)NC(=O)N(CC(=O)Nc2ccc(N3CCCCC3)cc2)C1=O (stereo not drawn) | 14.8
COc1ccc(/C=C(/NC(=O)c2ccccc2)C(=O)N2CCCC2)cc1OC | 14.3
CCO[C@@H]1OC(C(=O)N2CCN(Cc3ccc4c(c3)OCO4)CC2)=C[C@H](c2ccc(C(F)(F)F)cc2)[C@H]1CCCO | 3.44
CNC(=O)CSc1nc(-c2ccccc2)c(-c2ccccc2)[nH]1 | 3.72
O=c1nc2ccccc2c2n1CC(CN1CCN(c3ccccc3F)CC1)N2 (stereo not drawn) | -20.7
CC(C)CNS(=O)(=O)c1ccc(NC(=O)Cn2nc(-c3ccc(F)cc3)ccc2=O)cc1 | 7.17
COc1ccc(C(=O)N2CCC(C(=O)Nc3ccc(C)cc3)CC2)cc1 | -31.9
CC(=O)NS(=O)(=O)c1ccc(NC(=O)CC(C)c2ccccc2)cc1 (stereo not drawn) | 2.97
COc1cc(S(=O)(=O)NCC2OCCc3ccccc32)ccc1-n1cnnn1 (stereo not drawn) | -7.28
Cl.O=C(c1ccco1)N1CCN(CCCCOc2ccc(F)cc2)CC1 | -74.8
CCCn1c(=N)c(C(=O)NCC2CCCO2)cc2c(=O)n3cccc(C)c3nc21 (stereo not drawn) | -78.3

Source: PMC4336329 (PLoS ONE, 2015)
